# This is a sample that favours compounds with a hit; in the whole collection about 2.8% have one here.
# HIF-2a inh: HIF-2a reporter inhibitors, primary screen, luminescence, 786-0 RCC cells | 786-0 RCC cells HIF-2a reporter, luciferase luminescence, overnight | AID 624352, 2012 | inhibition, % at 18.8 µM | 0.72% of 360,000 active;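 active means inhibition of the luminescence signal of 40% or more relative to plate controls, in a single-dose primary screen at 18.75 µM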
# KKLEB cytotox: cytotoxicity in KKLEB CF airway cells, primary screen, cytotoxicity control for CF NF-kB inhibitor project, cell-based, uHTS, fluorescence assay plates; KKLEB CF airway cells viability, ATPlite luminescence, overnight; active compounds read low; cells stimulated with P. aeruginosa culture filtrate; activity change (cytotoxicity), % at 5 µM; 0.36% of 360,000 active;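 active means corrected activity change at or below -50% at 5 µM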
# Shn3 3UTR inh: reduction of Shn3 3'UTR firefly luciferase signal, primary screen, Schnurri-3 inhibitor project, cell-based, Clone20 osteoblasts, set 2; Clone20 osteoblast Shn3 3'UTR firefly luciferase, 24 h; inhibition, % at 12.5 µM; 0.52% of 360,000 active; AID 588674, 2011;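 active means mean inhibition of at least 75% with every replicate also reaching 75%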;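 further: 0% = median of neutral control wells and 100% = pilot-screen positive control compound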
# Peg3 prom inh: Peg3 promoter-driven luciferase inhibitors, primary screen, cell-based, HeLa, luciferase luminescence. HeLa PEG-Prom luciferase reporter, overnight. inhibition, % at 20 µM. 1.7% of 360,000 active. AID 588405, 2011;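 active means inhibition of at least 50% at 20 µM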
# CF NFkB block: inhibitors of PAF-induced NF-kB signaling, primary screen, cell-based, GFP fluorescence, uHTS; KKLEB NF-kB-GFP reporter, GFP fluorescence overnight; inhibition, % at 5 µM; 0.86% of 360,000 active; AID 588850, 2011;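 active means at least 50% inhibition at 5 µM, scaled per plate between neutral and stimulator controls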;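 further: PAF is a Pseudomonas aeruginosa culture filtrate used as stimulus; plate controls were PAF-stimulated DMSO wells for no effect and unstimulated DMSO wells for full effect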
# TRPM1 prom inh: inhibitors of MITF-dependent TRPM1 promoter reporter, primary screen, cell-based, SK-MEL-5, single point, luciferase; inhibition, % at 12.5 µM; 0.83% of 330,000 active; AID 488899, 2010; SK-MEL-5 TRPM1 promoter luciferase, 24 h;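 active means mean inhibition across replicates of 60% or more, whatever share of single replicates reaches that level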
# Mdm2 MdmX conf: retested Mdm2-MdmX interaction blockers, confirmation, cell-based, luminescence, single concentration, set 2. AID 504601, 2011. inhibition, % at 8 µM. shares compounds with HIF-2a inh. 99% of 740 active. SaOS-2 split-luciferase Mdm2/MdmX complementation;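 active means mean inhibition of the luminescence signal across two replicates at or above 26 percent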
# Target sequence (O15151 whole entry, looked up): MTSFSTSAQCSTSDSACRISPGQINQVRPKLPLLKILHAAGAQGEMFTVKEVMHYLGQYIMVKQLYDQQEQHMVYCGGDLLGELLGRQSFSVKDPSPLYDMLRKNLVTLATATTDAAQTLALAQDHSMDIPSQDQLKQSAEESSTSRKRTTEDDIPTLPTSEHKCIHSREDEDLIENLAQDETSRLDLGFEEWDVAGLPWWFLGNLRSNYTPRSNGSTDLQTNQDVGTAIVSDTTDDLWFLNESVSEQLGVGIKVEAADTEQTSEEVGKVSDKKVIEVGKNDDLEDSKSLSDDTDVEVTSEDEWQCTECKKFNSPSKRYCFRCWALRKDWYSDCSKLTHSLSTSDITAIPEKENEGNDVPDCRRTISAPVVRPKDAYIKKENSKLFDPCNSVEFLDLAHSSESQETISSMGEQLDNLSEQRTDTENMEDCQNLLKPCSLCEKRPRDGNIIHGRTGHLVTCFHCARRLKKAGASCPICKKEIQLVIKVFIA
# Target sequence (Q00987 whole entry, looked up): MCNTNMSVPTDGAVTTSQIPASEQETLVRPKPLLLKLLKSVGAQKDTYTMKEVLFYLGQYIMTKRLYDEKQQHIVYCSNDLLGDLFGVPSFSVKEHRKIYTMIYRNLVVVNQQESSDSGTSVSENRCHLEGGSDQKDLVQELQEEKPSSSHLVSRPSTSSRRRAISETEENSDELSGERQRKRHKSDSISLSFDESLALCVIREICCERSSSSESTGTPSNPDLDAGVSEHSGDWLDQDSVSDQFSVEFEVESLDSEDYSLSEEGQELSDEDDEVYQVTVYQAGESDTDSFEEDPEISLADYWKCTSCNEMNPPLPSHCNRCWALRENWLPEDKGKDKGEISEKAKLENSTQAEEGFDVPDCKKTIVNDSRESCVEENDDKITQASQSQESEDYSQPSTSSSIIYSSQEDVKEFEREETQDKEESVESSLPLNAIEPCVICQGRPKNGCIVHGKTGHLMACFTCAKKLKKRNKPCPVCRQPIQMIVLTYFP
# HIF-2a inh conf: HIF-2a reporter inhibitor retest, confirmation, luminescence, 786-0 RCC cells; shares compounds with HIF-2a inh; inhibition, % at 18.8 µM; 56% of 1,800 active; HIF-2a luciferase reporter luminescence, overnight;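 active means mean inhibition across four replicates of at least 40 percent at the single tested concentration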
# HIF-1a counter: HIF-1a luciferase reporter signal reduction – MiaPaCa-2 cells, single concentration, counter-screen for HIF-2a inhibitor project, confirmation | shares compounds with HIF-2a inh | MiaPaCa-2 HIF-1a luciferase reporter, desferoxamine, overnight | inhibition, % at 18.8 µM | 72% of 1,800 active | AID 651589, 2012;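 active means mean inhibition of the reporter signal across four replicates at the single tested dose of 50% or more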
# * hit, by the source's call; nt = no result shown.
SMILES,HIF-2a inh,KKLEB cytotox,Shn3 3UTR inh,Peg3 prom inh,CF NFkB block,TRPM1 prom inh,HIF-2a inh conf,HIF-1a counter,others
COc1ccc(O)c(/C=N/Nc2nc(C)cc(-c3ccccc3)n2)c1,-113.9,3.8,17.5,-4.3,-41.7,-17.4,nt,nt,
CCN(C(=O)COC(=O)/C(=C/c1ccccc1)n1nnnc1C)C1CCCCC1,42.4*,16.6,-17.2,15.9,13.9,10.2,36.6,62.6*,
CC1CNC(=S)N(c2ccc(F)cc2)C1=O (stereo not given),5.5,-3.2,-1.5,-3.4,-22.6,-9.5,nt,nt,
O=C(Nc1nc2ccccc2[nH]1)c1ccc([N+](=O)[O-])cc1,-294.1,-28.6,-42.9,-221.0,-7.9,-49.8,nt,nt,
CCN1CCN(Cc2ccc(NC(=O)c3cc(NC(=O)C4=NN(c5ccccc5)C(=O)C4)cc(OC)c3)cc2C(F)(F)F)CC1,7.7,-7.4,-4.6,-27.1,-12.7,5.5,nt,nt,
S=C(Nc1ccccc1)Nc1nc2ccccc2n1CCOc1ccccc1,90.4*,4.7,-7.5,40.1,-4.1,19.8,-63.6,97.4*,
COC(=O)C(=Cc1ccc(OCc2ccc([N+](=O)[O-])cc2)c(OC)c1)C(=O)OC,81.5*,-19.9,12.0,-52.0,42.2,29.7,82.5*,101.1*,
Cc1cc(N=O)c(C)cc1O,-27.2,21.9,20.1,6.1,8.3,nt,nt,nt,
CCC(C)(C)c1ccc(OCCCC[n+]2cccc(C)c2C)c(C(C)(C)CC)c1,87.7*,-31.6,nt,106.7*,46.6,71.2*,76.8*,106.6*,Mdm2 MdmX conf=102.7*
CCSc1nsc(NC(=O)Nc2ccccc2F)n1,-343.4,-19.5,10.4,-217.1,-7.6,-14.0,nt,nt,
COC(=O)c1ccc2c(c1)C(C)(C)C(/C=C/c1ccc(OC)c(OC)c1OC)=[N+]2C,94.6*,-8.0,88.4*,107.5*,-14.8,100.6*,87.5*,106.9*,Mdm2 MdmX conf=103.5*
COc1cc(C(c2nnnn2C2CCCC2)N2CCN(C(=O)c3ccco3)CC2)cc(OC)c1OC (stereo not given),15.9,-7.6,5.3,11.6,-16.0,6.2,nt,nt,
COc1ccc(CCNC(=O)c2cc3c(=O)n4cccc(C)c4nc3n(Cc3ccco3)c2=N)cc1OC,60.0*,-8.3,27.5,-2.9,13.6,3.4,-3.9,40.8,Mdm2 MdmX conf=17.3
CC1=C(O)c2ccccc2C(=O)C1=O,4.3,-3.3,-0.5,20.5,-14.4,nt,nt,nt,
COc1cccc(-c2nnc(SCc3ccc(C#N)cc3)n2Cc2ccco2)c1,44.0*,-7.2,13.4,27.0,-2.6,5.1,31.5,40.9,
COc1ccc2[nH]c3nc(SCC(=O)NNC(=O)c4ccc(OC)c(OC)c4)nnc3c2c1,-8.9,15.7,5.5,6.0,-6.5,4.9,nt,nt,
COc1ccc(-n2c(=O)c(CCC(=O)N(C)Cc3ccccc3C)nc3ccccc32)cc1,22.2,1.4,16.0,18.9,-2.5,-4.8,nt,nt,
CCn1c(CN2CCC(C)CC2)nc2cc(S(=O)(=O)N3CCCCC3)ccc21,18.6,2.5,-15.3,9.4,10.0,nt,nt,nt,
O=C(Nc1cccc(-c2ccc(N3CCCCC3)nn2)c1)c1ccc(Br)o1,-168.4,-40.1,-35.1,-97.9,12.2,-42.8,nt,nt,
CC(C)c1ccc(/C=C/C(=O)NC(=S)NN2CCOCC2)cc1,40.8*,15.2,-27.6,-68.1,-23.5,-0.6,-14.5,-13.6,
FC(F)(F)c1cnc(NNC(=S)Nc2ccccc2)c(Cl)c1,45.3*,7.7,20.8,22.8,-1.5,nt,60.8*,13.1,
O=C(CCCCCn1c(=S)[nH]c2ccc(Br)cc2c1=O)NCC1CCCO1 (stereo not given),17.6,6.1,28.4,18.5,-7.6,-1.2,nt,nt,
O=C1CSC(=S)N1c1cccnc1,10.8,-17.3,26.8,22.1,16.2,3.4,nt,nt,
O=C(Nc1sc2c(c1C(=O)O)CCC2)c1ccccc1Cl,68.0*,9.6,7.0,20.2,-6.0,-8.9,96.9*,-24.8,
O=C(c1cc(-c2ccncc2)nc2ccc(Br)cc12)N1CCN(c2ccccn2)CC1,-4.0,-19.0,12.3,28.7,-16.4,-16.2,nt,nt,
SMILES,HIF-2a inh,KKLEB cytotox,Shn3 3UTR inh,Peg3 prom inh,CF NFkB block,TRPM1 prom inh,HIF-2a inh conf,HIF-1a counter,others
[2H]C(CCOS(N)(=O)=O)c1ccc(C(C)(C)C)cc1 (stereo not given),57.3*,6.1,1.4,58.5*,11.9,83.4*,63.5*,44.5,
CNc1nc(N/N=C/c2cc([N+](=O)[O-])ccc2F)nc(Nc2ccccc2)n1,37.6,-15.8,2.0,20.2,39.4,7.3,nt,nt,
O=C(Cn1cc(C(F)(F)F)ccc1=O)NCc1ccc(F)cc1,-141.4,5.5,-17.5,-133.3,0.2,-25.7,nt,nt,
C=C1C(=O)c2sccc2C(c2ccc(OC)c(OC)c2)C1COC(C)=O (stereo not given),86.5*,-91.5*,99.1*,104.8*,83.8*,98.4*,99.3*,106.5*,
CCN(CC)CCCNC(=O)C(C)n1nc(C)c2sc3ccccc3c2c1=O (stereo not given),0.0,-4.8,6.2,-27.7,14.1,-5.8,nt,nt,
O=[N+]([O-])c1cc(Br)c(Nc2ccccc2)c([N+](=O)[O-])c1,22.0,-17.2,29.1,34.5,43.9,39.2,nt,nt,
CC(=O)c1ccc(NC(=O)c2noc3c2CCC3)cc1,49.0*,30.4,39.6,28.1,-38.4,55.7,72.4*,60.5*,
CCOc1ccc(NS(=O)(=O)c2cccc(C(=O)NCC3(N(C)C)CCCCC3)c2)cc1,0.5,-3.4,-7.5,-12.9,-33.4,-0.5,nt,nt,
CCOC(=O)c1ccc(Nc2nc(N)c3cc(OC)c(OC)cc3n2)cc1,-44.1,-12.9,6.3,47.4,-37.4,22.9,nt,nt,Mdm2 MdmX conf=61.2*
COC(=O)c1ccc(/C=C/C(=O)c2ccc(OC)c(OC)c2)cc1,33.8,7.2,32.5,42.7,-0.3,0.2,nt,nt,
CC(=O)Cn1ncc(Br)c(Br)c1=O,97.0*,-82.8*,97.2*,97.6*,95.5*,99.3*,94.6*,105.0*,
COc1ccc(S(=O)(=O)N(C)C[C@H]2Oc3ccc(NC(=O)Nc4ccc(C(F)(F)F)cc4)cc3C(=O)N([C@H](C)CO)C[C@@H]2C)cc1,-26.6,-15.0,57.5,41.4,23.1,53.8,nt,nt,

# Compound activity deposited in PubChem by several laboratories.
